Assay outcomes from PubChem.
Rows were chosen to be rich in hits. Some 6.8% of all compounds tested hit in one or more screens of this group.
MCF10A rereplic = inducers of DNA re-replication in MCF 10A breast cells. MCF 10A DNA re-replication, Hoechst nuclear intensity, 48 h. Potency, µM (top dose mostly 46.1 µM), most hits filed as activators. 350,000 compounds, 2.9% hits. AID 624296; also: nearly all actives have a fitted effect of over 50% in size
SW480 rerep = DNA re-replication induction in SW480 cells. 340,000 compounds, 1.8% hits. SW480 DNA re-replication, Hoechst DNA content imaging, 48 h. Potency, µM (top dose mostly 46.1 µM), most hits filed as activators; also: nearly all actives have a fitted effect of over 55% in size
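Image-based read-out: total Hoechst fluorescence of nuclei (405 nm excitation, 500-530 nm emission), with hits raising the fraction of high-intensity nuclei. SW480 colon cells incubated 48 hr with compounds at 37 C.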
KB-3-1 tox = kills parental KB-3-1 adenocarcinoma cells; 400,000 compounds, 1.4% hits; AID 1347075; KB-3-1 viability, CellTiter-Glo ATP luminescence, 72 h; Potency, µM (top dose mostly 46.1 µM), actives largely listed as cytotoxic; also: nearly all actives have a fitted effect of over 60% in size
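Viability of parental KB-3-1 cells, measured by CellTiter-Glo luminescence, followed a 72 h incubation at 37 °C with pinned compounds in phenol-red-free DMEM containing 10% FBS.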
TSG101-PTAP inh = blocks PTAP/TSG101 interaction to inhibit HIV-1 budding. Q99816. Fluorescence polarization, FITC-PTAP peptide / Tsg101 binding. 340,000 tested, under 10 active. Potency, µM (highest dose often 115 µM), most hits filed as inhibitors; active = well fitted inhibition curve with a large enough effect in the main read-out, with a control signal flat, not every such curve was filed as active; inconclusive = small, poorly fitted or top-dose-only effect, or effect the other way, or a change in a side signal; inactive = no such curve, though single readings can be large or run the other way
Target sequence (Q99816 whole entry, looked up): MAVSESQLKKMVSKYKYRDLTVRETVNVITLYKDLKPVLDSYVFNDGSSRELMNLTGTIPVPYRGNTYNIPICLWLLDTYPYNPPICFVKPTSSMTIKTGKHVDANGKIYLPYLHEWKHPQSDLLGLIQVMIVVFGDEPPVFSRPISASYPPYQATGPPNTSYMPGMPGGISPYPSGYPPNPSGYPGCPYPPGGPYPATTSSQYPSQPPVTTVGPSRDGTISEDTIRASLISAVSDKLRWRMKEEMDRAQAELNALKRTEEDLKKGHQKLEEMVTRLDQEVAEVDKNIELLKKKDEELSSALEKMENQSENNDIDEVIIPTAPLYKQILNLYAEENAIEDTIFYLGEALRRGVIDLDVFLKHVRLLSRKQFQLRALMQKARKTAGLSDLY
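Fluorescence anisotropy tracks displacement of a FITC-tagged PTAP peptide (50 nM) from the Tsg101 binding domain (10 uM), following a 20 min room-temperature incubation at pH 7.5.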
KB-V1 cytotox = KB-V1 MDR subline cytotoxicity. KB-V1 MDR cells viability, CellTiter-Glo, 72 h. Potency, µM (doses to about 46.1 µM), actives largely listed as cytotoxic. 400,000 compounds, 3.4% hits. AID 1347076; also: nearly all actives have a fitted effect of over 60% in size
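KB-V1, DMEM (no phenol red) + 10% FBS; cpd pin-transferred, titration series; 72 h, 37 degrees C; CellTiter-Glo, luminescence. Data normalized, curve-fit.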
PINK1 modulator = PINK1 expression modulation. PINK1 immunofluorescence, high-content cytometry, 24 h. Potency, µM (highest dose often 76.6 µM), hits mostly activators. 410,000 compounds, 0.2% hits; active = well fitted activation curve with a large enough effect; inconclusive = small, poorly fitted or top-dose-only effect; cell line not stated here; also: nearly all actives have a fitted effect of over 65% in size
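Stable cell line treated 24 h with compounds at 5 concentrations (CCCP controls), then fixed and immunostained for PINK1 plus nuclear and cell stains; PINK1 immunofluorescence quantified by laser-scanning microplate cytometry.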
A number is an active result; - = inactive; ? = inconclusive; . = not tested or not shown. Unless noted, calls follow the shape of the dose curve; as a rule, active = well fitted curve in the direction sought with a large enough effect; inconclusive = small, poorly fitted or top-dose-only effect, or another doubt; inactive = no such curve, though single readings can be large; an effect the other way counts as inactive or inconclusive.

SMILES	MCF10A rereplic	SW480 rerep	KB-3-1 tox	TSG101-PTAP inh	KB-V1 cytotox	PINK1 modulator
Cc1noc(C)c1COc1cccc(C(=O)OCC(=O)N2CC(=O)Nc3ccccc32)c1	1.8µM	9.2µM	1.5µM	-	?	-
CCN1/C(=C/c2ccc3ccccc3[n+]2CCCS(=O)(=O)[O-])C=Cc2cc(C)ccc21	-	-	-	-	-	-
CCc1c(C)sc2nc3c(C(=O)N4CCOCC4)cc(C(=O)c4ccccc4O)cn3c(=O)c12	-	-	-	-	-	-
COc1ccc(S(=O)(=O)Nc2cccc(-c3ccc(N4CCC(C)CC4)nn3)c2)cc1OC	.	.	?	.	-	-
CN(C)S(=O)(=O)c1cccc(NC(=O)c2ccc(OC(F)(F)F)cc2)c1	-	-	?	-	2.6µM	-
COc1ccc(N2CCN(C(=O)c3ccc(CS(=O)Cc4ccc(Cl)cc4)o3)CC2)cc1 (stereo not given)	-	-	-	-	-	-
C=CCOc1ccc(C2C(C#N)=C(N)N(Nc3ccccc3)C3=C2C(=O)CCC3)cc1OC (stereo not given)	23.1µM	?	?	-	-	-
O=C(C1=NNCC1c1ccccc1)C1CO1 (stereo not given)	23µM	16µM	-	-	-	-
COc1ccc2nc(Nc3nc(CSc4nc5ccccc5[nH]4)cc(=O)[nH]3)nc(C)c2c1	3.66µM	?	?	-	?	?
COc1cccc(-n2ccnc2SCC(=O)Nc2ccc(Cl)c(Cl)c2)c1	.	.	.	.	.	-
COc1ccc(OC)c(C(C(=O)NCc2ccco2)N(C(=O)Cn2nnc3ccccc32)C2CC2)c1 (stereo not given)	-	-	-	-	6.51µM	-
CN(C)C(=O)c1ccc(SC(=S)NCc2ccccc2)cc1	.	.	6.5µM	.	?	-
COc1ccc(NC(=O)c2ccccc2-c2ccccc2)c(C)c1	-	-	-	-	-	-
CCN(C(=O)c1cc2c(=O)oc3ccccc3c2s1)c1ccccc1F	.	.	-	.	-	-
COc1ccc(-c2ccc(C#N)c(SCC(=O)OCc3ccccc3)n2)cc1OC	9.2µM	?	-	-	-	-
Cn1ncc2c(N3CCN(c4ccccc4Cl)CC3)ncnc21	.	.	.	.	.	-
COC(=O)c1ccccc1NC(=O)c1ncoc1-c1ccco1	.	.	-	.	-	-
COc1ccc(CN2CCOc3ccc(CN4CCC(O)CC4)cc3C2)c(OC)c1OC	.	.	.	.	.	-
Cc1cc(CSc2ccccc2)ccc1NC(=O)c1ccc(C)c([N+](=O)[O-])c1	-	-	-	-	-	-
N=c1c(S(=O)(=O)c2ccccc2)cc2c(=O)n3ccccc3nc2n1C1CCCC1	-	-	-	-	-	?
COC(=O)c1c(NC(=O)c2c(OC)cccc2OC)sc2c1CCCC2	.	.	-	.	-	-
CCc1cc(=O)oc2cc(O[C@@H]3O[C@H](CO)[C@@H](O)[C@H](O)[C@H]3O)c(Cl)cc12	-	18µM	-	-	-	-
CN(Cc1ccccc1)c1ccc2cc(S(=O)(=O)N3CCCCC3)ccc2n1	.	.	-	.	?	-
COc1ccc(Cl)cc1NC(=O)CN(C)C(=O)C1COc2ccccc2O1 (stereo not given)	-	-	-	-	16µM	-
CCOC(=O)/C(C#N)=C\c1ccc(O)c(OC)c1	?	-	-	-	-	-
SMILES	MCF10A rereplic	SW480 rerep	KB-3-1 tox	TSG101-PTAP inh	KB-V1 cytotox	PINK1 modulator
O=C(CSc1n[nH]c(-c2ccccc2Cl)n1)N1CCN(c2ccc(F)cc2)CC1	.	.	-	.	-	-
COc1cc(NC(=O)Cn2nnnc2-c2ccccc2F)cc(OC)c1OC	.	.	.	.	.	-
Cc1cccn2c(=O)c3cc(C(=O)NCCC4=CCCCC4)n(C)c3nc12	9.2µM	?	?	-	-	-
Cn1nc(-c2ccccc2)c(CSc2ccccc2)c1Cl	13µM	?	-	-	-	-
CCC(C(=O)Nc1cc(Cl)c(OC)cc1OC)c1ccccc1 (stereo not given)	-	-	-	-	-	-
Cc1cc(C)c(/C=C/c2onc(C)c2S(=O)(=O)N2CCC(C(=O)NCc3ccccc3Cl)CC2)c(C)c1	.	.	.	.	.	-
COc1cccc(/C=N/n2c(-c3ccco3)nc3ccccc3c2=O)c1	?	?	-	-	2.6µM	-
CC(=O)c1ccccc1-c1ccc2c(c1)CC(CNC(=O)C[C@@H]1C[C@@H](C)NC(=S)N1)O2 (stereo not given in full)	.	.	.	.	.	-
CN(C)c1ccc(/C=C/c2cc(/C=C/c3ccc(N(C)C)cc3)c3ccccc3n2)cc1	.	.	-	.	-	-
CCSC1(SCC)N=C(N)C2(C#N)C(c3ccc(OC)c(OC)c3OC)C12C#N (stereo not given)	9.2µM	?	?	-	?	-
CCOc1ccc(-c2cc3c(=O)n(CC(=O)NCc4ccc(C)cc4)ccn3n2)cc1	.	.	-	.	-	-
O=C(c1ccc(CNS(=O)(=O)c2ccccc2)cc1)N1CCN(c2ccccn2)CC1	-	-	-	-	?	-
Cc1cc2c(cc3c(SCc4ccccc4Cl)nnc(C)n32)o1	.	.	-	.	-	-
CCN(CC)c1ccc(/C=N/NC(=O)c2ccco2)c(O)c1	21µM	1.5µM	?	-	-	-
Cc1ccc(S(=O)(=O)N(CC(=O)Nc2ccc(Cl)c([N+](=O)[O-])c2)C2CCCCC2)cc1	?	?	?	-	4.6µM	-
CC(C)CN1CCN(Cc2cc3ccccc3[nH]2)CC1CCO (stereo not given)	?	?	-	-	-	-
Cc1ccc(C(=O)Nc2ccc3c(c2)OCO3)cc1	-	-	-	-	?	?
